# Measured values taken from PubChem BioAssay.
# Experiment: RPMI8226 myeloma cell viability, profiling panel, resazurin fluorescence, basal, 24 h, PK04 Diversity Set (AID 1180);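 note: RPMI8826 multiple myeloma cell line at 5000 cells per well; test concentration not given here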
# Settings: higher = more signal
row,SMILES,z-score
1,O=C1OCCC=C[C@H]2OC34C=CCN(Cn5nnc6ccccc65)C(=O)[C@H]3N(CCCCCCO)C(=O)[C@@H]4C12 (stereo not given in full),-0.288
2,O=C1C[C@@](C(=O)NCCN2CCOCC2)(c2ccc([N+](=O)[O-])cc2)[C@@H](c2ccc(CO)cc2I)N1C1CCCCC1,0.891
3,NC(=O)N1C(=O)C2C(C1=O)C1C=C(CCCO)C2C(c2cccs2)N1Cc1cccc(OC(F)(F)F)c1 (stereo not given),-0.18
4,C=C(/C(=C/C[C@H](OC(C)=O)c1ccccc1OCCO)c1cc(C(=O)OC)ccc1OC)C(C)C,0.0967
5,CCCC[C@@H](O)C1=C(COc2ccccc2)C[C@H]2C(=O)N(C)C(=O)[C@H]2[C@H]1CO,0.296
6,O=C1NC(=O)C2C1C=CC(C(O)c1cccc3ccccc13)N2Nc1ccc(Cl)cc1Cl (stereo not given),-1.84
7,COc1ccc(-c2cc3c(c(CCc4ccccc4)n2)[Si](C(C)C)(C(C)C)OC3)cn1,1.18
8,COC(=O)[C@@]1(Cc2ccc(F)cc2)[C@H]2c3cc(C(=O)N4CCCC4)n(CCc4ccc(O)c(O)c4)c3C[C@H]2CN1C(=O)c1ccccc1,-0.795
9,CC1=C[C@@]2(CO)C(=O)[C@]3(CO3)[C@@H]1[C@H]1[C@]2(C)C=C(CO)C(=O)[C@]12CO2,0.483
10,O=C(NCC(F)(F)F)[C@@H]1c2ccccc2C(=O)N(Cc2ccc(OC(F)(F)F)cc2)[C@H]1c1ccc(CO)cc1,1.04
11,COC(=O)Cn1c(C(=O)N(C)C)cc2c1C[C@H]1CN(C(=O)c3ccccc3)[C@@](Cc3ccc(F)cc3)(C(=O)OC)[C@@H]21,-0.795
12,COc1ccc([Si](C)(C)[C@H]2[C@H](CC(=O)N(CCO)Cc3ccccc3)O[C@@]3(C(=O)N(Cc4cccc(N5CCOC5=O)c4)c4ccccc43)[C@@H]2C)cc1,-3.7
13,COCCCNC(=O)[C@]1(CCS(=O)(=O)c2ccccc2)N=C(c2ccc(OCCCO)cc2)O[C@@H]1c1ccccc1CN=[N+]=[N-],-0.601
14,[N-]=[N+]=Nc1ccccc1C[C@]1(C(N)=O)N=C(c2ccc(OCCCO)cc2)O[C@H]1c1ccccc1N=[N+]=[N-],-1.64
15,C#CCN([C@@H](Cc1ccc(O)cc1)C(=O)OC)[C@@H](/C=C/C1CC1)[C@H](O)Cc1ccccc1,-0.61
16,CN(C)c1ccc(C(O)C2C=CC3C(=O)N(c4ccccc4)C(=O)C3N2Nc2ccc([N+](=O)[O-])cc2)cc1 (stereo not given),-1.41
17,NCCCCCCNC(=O)[C@@H]1C[C@@H]2C(=O)N[C@@H](CCCCN)C(=O)N2[C@@H]1c1cccc(OCCO)c1,0.685
18,CCOC(=O)C1=CC[C@@H](c2ccc(OCc3ccccc3)c(OC)c2)N(S(=O)(=O)c2ccc(C)cc2)[C@H]1c1ccc(SC)cc1,-0.455

row,SMILES,z-score
1,COC(=O)[C@@]1(Cc2ccccc2)[C@H]2c3cc(C(=O)N(C)C)n(Cc4c(CO)[nH]cc(C)c4=O)c3C[C@H]2CN1C(=O)c1ccccc1,0.0961
2,CN1C(=O)C2C=CC(C(O)COCc3ccccc3)N(N(c3ccccc3)c3ccccc3)C2C1=O (stereo not given),-0.861
3,CCC[C@@H]1C[C@@]1(CCC)[C@@H](NC(=O)OCc1ccccc1)c1ccc(-c2ccccc2)cc1,1.72
4,COCCOC(=O)N1C(=O)[C@@]2(c3cc(C#CC4=CCCCC4)ccc31)[C@H](c1ccc(OCCO)cc1)N1[C@H](c3ccccc3)[C@H](c3ccccc3)OC(=O)[C@H]1[C@@H]2C(=O)NC[C@H](O)c1ccccc1,-0.48
5,C=C(CCCC)/C(=C/C[C@@H](OC(=O)c1ccncc1)c1ccccc1OCCO)c1cnc2ccccc2c1,0.133
6,CC1CC/C=C\[C@H]2OC34C=CCN(C(C)C)C(=O)[C@H]3N(CCCCCCO)C(=O)[C@@H]4C2C(=O)O1 (stereo not given in full),2.06
7,O=C1C2C=CC(C(O)c3ccc(Br)cc3)N(Nc3ccccc3F)C2C(=O)N1c1ccccc1 (stereo not given),0.489
8,COC(=O)[C@@]1(Cc2ccc(OC)cc2)[C@H]2c3cc(C(=O)N4CCCC4)n(Cc4cccc5ccccc45)c3C[C@H]2CN1C(=O)c1ccccc1,0.0686
9,CCOC(=O)C1CCCCN1 (stereo not given),-0.809
10,COc1ccc([Si](C)(C)[C@H]2[C@H](CCn3cc([C@H](O)c4ccccc4)nn3)O[C@@]3(C(=O)N(Cc4ccc(N5C(=O)c6cccc7cccc5c67)cc4)c4ccccc43)[C@@H]2C)cc1,-0.761
11,[N-]=[N+]=NCc1ccccc1C[C@@]1(C(=O)N2CCOCC2)N=C(c2ccc(OCCCO)cc2)O[C@@H]1c1ccccc1,-4.29
12,COC(=O)C(CC#Cc1ccc2c(c1)[C@]1(C(=O)N2)[C@H](C(=O)N2CCN(c3ncccn3)CC2)[C@H]2C(=O)O[C@H](c3ccccc3)[C@H](c3ccccc3)N2[C@@H]1c1ccc(OCCO)cc1)C(=O)OC,-0.126
13,[N-]=[N+]=Nc1ccccc1[C@@H]1OC(c2ccc(OCCCO)cc2)=N[C@]1(Cc1ccccc1)C(=O)NCC(O)CO (stereo not given in full),-0.71
14,CCCC[C@@H]1C[C@H]1[C@@H](NC(=O)c1cccs1)c1ccc(C(F)(F)F)cc1,-0.601
15,COC(=O)[C@@]1(Cc2ccc(OC)cc2)[C@H]2c3cc(C(=O)N(C)C)n(CCO)c3C[C@H]2CN1C(=O)c1ccccc1,-0.915
16,CCOC(=O)C[C@H]1[C@H](OC(=O)Cc2ccc3c(c2)OCO3)[C@@H](NC(=O)CC(C)C)c2cc(OCCCO)ccc2N1C(=O)Cc1ccc(OC)cc1,0.2
17,O=C1NC(=O)C2C1C=CC(C(O)c1ccco1)N2Nc1ccccn1 (stereo not given),-1.09
